An excerpt weighted towards active compounds, which were near 4.5% of everything screened.
Jurkat NFkB inh: inhibitors of the PMA/ionomycin-induced NF-kB reporter in Jurkat cells. PMA/ionomycin-induced NF-kB luciferase reporter, luminescence. inhibition, % at 4 µM. 0.53% of 330,000 active. AID 435003; in the data active = inhibition above about 50%
Beta apoptosis: beta cell apoptosis inhibition; 0.8% of 300,000 active; INS-1E cytokine-induced death, ATP luminescence, 48 h; percent of positive-control rescue, neutral wells zero; protection from apoptosis, % (test concentration not listed);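 active = Every replicate reaches about 75%, or at least half do and their mean reaches it too, limit read from the data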;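 note: higher means more ATP so stronger rescue from cytokine killing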
CSC inhib: cancer stem cell inhibition. AID 2717. 1.1% of 300,000 active. cancer stem cell-like cells viability, luminescence. inhibition, % at 7.5 µM; in the data active = inhibition above about 75%; tested in HMLE shEcad cells
Mdm2 MdmX PPI: human Mdm2/MdmX binding inhibition. O15151+Q00987. SaOS-2 split-luciferase Mdm2/MdmX complementation, luminescence. inhibition, % at 8 µM. 3% of 330,000 active;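 active = inhibition of at least 50% at 8 µM in the primary screen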
Target sequence (O15151 whole entry, looked up): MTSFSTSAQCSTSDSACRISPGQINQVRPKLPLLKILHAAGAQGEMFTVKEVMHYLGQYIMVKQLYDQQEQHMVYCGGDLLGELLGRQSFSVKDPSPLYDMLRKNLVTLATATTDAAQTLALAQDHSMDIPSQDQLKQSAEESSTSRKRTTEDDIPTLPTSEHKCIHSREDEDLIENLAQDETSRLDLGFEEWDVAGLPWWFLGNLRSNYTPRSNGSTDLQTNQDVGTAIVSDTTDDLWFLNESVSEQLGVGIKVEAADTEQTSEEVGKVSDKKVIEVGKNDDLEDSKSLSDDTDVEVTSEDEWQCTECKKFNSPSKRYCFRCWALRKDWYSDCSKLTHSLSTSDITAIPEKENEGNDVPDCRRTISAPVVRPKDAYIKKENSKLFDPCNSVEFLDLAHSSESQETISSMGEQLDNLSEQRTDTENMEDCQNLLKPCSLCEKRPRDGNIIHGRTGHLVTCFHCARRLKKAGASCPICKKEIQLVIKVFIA
Target sequence (Q00987 whole entry, looked up): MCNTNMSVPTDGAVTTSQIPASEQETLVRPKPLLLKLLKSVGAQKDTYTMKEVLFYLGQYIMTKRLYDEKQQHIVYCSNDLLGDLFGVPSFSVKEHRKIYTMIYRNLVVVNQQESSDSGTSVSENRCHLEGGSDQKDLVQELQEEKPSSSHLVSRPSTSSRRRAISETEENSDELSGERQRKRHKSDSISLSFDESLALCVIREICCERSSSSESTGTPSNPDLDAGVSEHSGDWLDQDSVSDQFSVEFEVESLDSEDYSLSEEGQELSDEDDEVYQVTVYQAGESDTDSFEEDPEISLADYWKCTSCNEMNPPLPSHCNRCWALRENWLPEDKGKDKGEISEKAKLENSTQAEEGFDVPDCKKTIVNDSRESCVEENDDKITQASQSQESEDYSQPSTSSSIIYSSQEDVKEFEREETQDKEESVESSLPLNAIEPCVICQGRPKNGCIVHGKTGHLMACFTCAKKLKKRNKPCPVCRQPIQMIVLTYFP
697 NFkB inh: lowers PMA/ionomycin-induced NF-kB signal in 697 B cells; 697 B-cell NF-kB luciferase reporter, 16 h; inhibition, % at 4 µM; 0.33% of 330,000 active; AID 435022; in the data active = inhibition above about 35%
Gli-Sufu block: antagonists of Gli-Sufu signaling; 0.74% of 340,000 active; inhibition, % at 5 µM; Sufu-KO-LIGHT fibroblasts, Gli luciferase reporter luminescence;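 active = inhibition above about 55%, limit read from the data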
Gli antag conf: Gli-SUFU antagonism confirmation, single concentration; Sufu-KO-LIGHT cells, Gli luciferase reporter, luminescence; inhibition, % at 5 µM; shares compounds with Gli-Sufu block; 40% of 2,500 active; AID 602428;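 active = mean inhibition at 5 µM reaching about 45%, limit read from the data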
SufuKO cytotox: counter-screen for Gli-SUFU antagonists: cytotoxicity | AID 651994 | cytotoxicity, % at 5 µM | shares compounds with Gli-Sufu block | Sufu-KO-LIGHT cells cytotoxicity, ATP luminescence | 32% of 2,500 active;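 active = mean cytotoxicity at 5 µM above about 25%, limit read from the data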;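 note: cells exposed to compound overnight for roughly 16 to 18 hours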
Wnt3a counter: counter-screen for Gli-SUFU antagonists: Wnt3a reporter inhibition | shares compounds with Gli-Sufu block | Wnt-LIGHT cells, Wnt3a-driven luciferase reporter, luminescence | inhibition, % at 6.25 µM | 20% of 2,500 active | AID 651995;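 active = mean inhibition above about 25%, limit read from the data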
Numbers stand for hits.

Screening CN(C)CCCNc1nc(-c2ccc(Cl)cc2)nc2ccccc12 returned Jurkat NFkB inh inactive, Beta apoptosis inactive, CSC inhib inactive, Mdm2 MdmX PPI inactive, 697 NFkB inh inactive, Gli-Sufu block 69, Gli antag conf inactive, SufuKO cytotox 27 and Wnt3a counter inactive.
`NS(=O)(=O)c1ccc(CCNC(=O)COC(=O)C2CCN(c3ccc(C(F)(F)F)cn3)CC2)cc1` gave Jurkat NFkB inh inactive, Beta apoptosis inactive, CSC inhib inactive, Mdm2 MdmX PPI inactive, 697 NFkB inh inactive and Gli-Sufu block inactive.
Screening COc1cc(NC(c2ccccc2)c2ccccc2)cc(OC)c1OC returned Jurkat NFkB inh inactive, Beta apoptosis inactive, Mdm2 MdmX PPI inactive, 697 NFkB inh inactive, Gli-Sufu block inactive, Gli antag conf inactive, SufuKO cytotox inactive and Wnt3a counter inactive.
For Cc1c(C)n(C)c2ccc(C(=O)NCCCN3CCCC3)cc12 the results were Jurkat NFkB inh inactive, Beta apoptosis inactive, CSC inhib inactive, Mdm2 MdmX PPI inactive, 697 NFkB inh inactive and Gli-Sufu block inactive.
`COc1cc(OC)cc(C(=O)NNC(=S)NC2CC2)c1` gave Jurkat NFkB inh inactive, Beta apoptosis inactive, CSC inhib inactive, Mdm2 MdmX PPI inactive, 697 NFkB inh inactive and Gli-Sufu block inactive.
N#C/C(=C/c1ccc(N2CCCC2)c([N+](=O)[O-])c1)c1nc2ccccc2[nH]1 was read as Jurkat NFkB inh inactive, Beta apoptosis inactive, CSC inhib inactive, Mdm2 MdmX PPI inactive, 697 NFkB inh inactive and Gli-Sufu block inactive.
COc1ccc2nc(N/C(N)=N/C(=S)Nc3cccc(C)c3)nc(C)c2c1 was read as Jurkat NFkB inh inactive, Beta apoptosis inactive, CSC inhib inactive, Mdm2 MdmX PPI inactive, 697 NFkB inh inactive and Gli-Sufu block inactive.
For CCOc1cccc(-c2c(C(=O)N/N=C(\C)c3ccccn3)nnn2-c2nonc2N)c1 the results were CSC inhib inactive, Gli-Sufu block 75, Gli antag conf 86, SufuKO cytotox 51 and Wnt3a counter 88.
Cc1cc(C)n2nc(SCC3COc4ccccc4O3)nc2n1 (stereo not given) was read as Jurkat NFkB inh inactive, Beta apoptosis inactive, Mdm2 MdmX PPI inactive, 697 NFkB inh inactive, Gli-Sufu block 99, Gli antag conf inactive, SufuKO cytotox inactive and Wnt3a counter inactive.
Screening c1cncc(-c2nc3ccccc3[nH]2)c1 returned Jurkat NFkB inh inactive, Beta apoptosis inactive, CSC inhib inactive, Mdm2 MdmX PPI inactive, 697 NFkB inh inactive and Gli-Sufu block inactive.
`COc1ccc(C(OCC(O)CNCCc2ccc(S(N)(=O)=O)cc2)c2ccc(OC)cc2)cc1` (stereo not given) gave Jurkat NFkB inh inactive, Beta apoptosis inactive, CSC inhib inactive, Mdm2 MdmX PPI inactive, 697 NFkB inh inactive and Gli-Sufu block inactive.
CC[C@]12c3[nH]c4ccccc4c3CCN1C(=O)C(CC(=O)NCC13CC4CC(CC(C4)C1)C3)C[C@@H]2C(=O)N1CCN(C(=O)c2ccco2)CC1 (stereo not given in full) was read as Jurkat NFkB inh inactive, Beta apoptosis inactive, CSC inhib inactive, Mdm2 MdmX PPI inactive, 697 NFkB inh inactive and Gli-Sufu block inactive.
`COc1ccc2c(c1)C(C)=CC(C)(C)N2S(=O)(=O)c1ccc(Br)cc1` gave Beta apoptosis inactive, CSC inhib inactive, Gli-Sufu block 59, Gli antag conf 58, SufuKO cytotox 58 and Wnt3a counter inactive.
`Cc1nc(SCC(=O)N2c3ccccc3NC(=O)CC2C)c2c(C)c(C)sc2n1` (stereo not given) gave Jurkat NFkB inh inactive, Mdm2 MdmX PPI inactive, 697 NFkB inh inactive and Gli-Sufu block inactive.
Screening O=C(NCc1ccc(F)cc1)c1cccc2c1C(=O)c1ccc(N3CCOCC3)cc1S2(=O)=O returned Jurkat NFkB inh inactive, Beta apoptosis inactive, CSC inhib inactive, Mdm2 MdmX PPI inactive, 697 NFkB inh inactive and Gli-Sufu block inactive.
Screening O=C(COC(=O)c1cc(Cl)nc2ccccc12)c1ccc(Cl)cc1 returned Jurkat NFkB inh inactive, Beta apoptosis inactive, CSC inhib inactive, Mdm2 MdmX PPI inactive, 697 NFkB inh inactive, Gli-Sufu block inactive, Gli antag conf inactive, SufuKO cytotox inactive and Wnt3a counter inactive.
For Cc1ccc(S(=O)(=O)N2CCN(C(=O)COC(=O)CNC(=O)c3ccc(Cl)cc3Cl)CC2)cc1 the results were Jurkat NFkB inh inactive, Beta apoptosis inactive, CSC inhib inactive, Mdm2 MdmX PPI inactive, 697 NFkB inh inactive and Gli-Sufu block inactive.
Screening CN1CCN(S(=O)(=O)c2ccc(NS(=O)(=O)c3ccccc3)cc2)CC1 returned Jurkat NFkB inh inactive, Beta apoptosis inactive, CSC inhib inactive, Mdm2 MdmX PPI inactive, 697 NFkB inh inactive and Gli-Sufu block inactive.
CCOCCCNC(=S)N1C2CCC1CC(NC(=O)Nc1ccc(C(=O)OCC)cc1)C2 (stereo not given) was read as Jurkat NFkB inh inactive, Beta apoptosis inactive, Mdm2 MdmX PPI inactive, 697 NFkB inh inactive, Gli-Sufu block 70, Gli antag conf inactive, SufuKO cytotox 31 and Wnt3a counter inactive.
Screening COc1ccc(NC(=O)CSc2nc3ccccc3c(=O)[nH]2)cc1S(N)(=O)=O returned Jurkat NFkB inh inactive, Beta apoptosis inactive, CSC inhib inactive, Mdm2 MdmX PPI inactive, 697 NFkB inh inactive, Gli-Sufu block 57, Gli antag conf inactive, SufuKO cytotox inactive and Wnt3a counter inactive.
`COc1cccc(N2CCN(S(=O)(=O)c3cc4c(cc3C)N(C)CCO4)CC2)c1` gave Jurkat NFkB inh inactive, Beta apoptosis inactive, CSC inhib inactive, Mdm2 MdmX PPI inactive, 697 NFkB inh inactive and Gli-Sufu block inactive.
O=C(Nc1ccc2c(c1)CCCN2C(=O)c1cccs1)c1ccccc1 was read as Jurkat NFkB inh inactive, Beta apoptosis inactive, CSC inhib inactive, Mdm2 MdmX PPI inactive, 697 NFkB inh inactive and Gli-Sufu block inactive.
Screening CCCC1C(=O)Nc2ccccc2N1C(=O)c1cccc(C)c1 (stereo not given) returned Jurkat NFkB inh inactive, Beta apoptosis inactive, CSC inhib inactive, Mdm2 MdmX PPI inactive, 697 NFkB inh inactive, Gli-Sufu block 71, Gli antag conf inactive, SufuKO cytotox inactive and Wnt3a counter inactive.
